Experiment [1] relates to Wnt5a (protein binding on small-molecule microarray). In words: Wnt5a binders on small-molecule microarray, primary screen, biophysical, 635/667 nm fluorescence (AID 1142).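 Note: fluorescence read at 667 nm with signal to noise per printed feature.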 Particulars: 635 nm fluorescence, higher = more signal.
Experiment [2] is described as follows: cell viability in Huh7 cells, primary screen, cytotoxicity control for HCV replication inhibitor project, CellTiter-Glo luminescence, basal, 48 h (AID 1143).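 Note: Huh7 hepatoma cells carrying a hepatitis C replication reporter with no stimulus; test concentration not given here.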 Conditions: Huh7 HCV replicon, higher = more signal, called active from +8 up or from −8 down. For orientation: ATP-based viability assays read luminescence as a measure of living cells.
The nature of experiment [3]: P. aeruginosa biofilm formation inhibitors, primary screen, PAO1 strain, BacTiter-Glo luminescence, LB-PBS (AID 1144). Conditions: 12 h, higher = more signal.
The nature of experiment [4]: CREB reporter modulators without forskolin, primary screen, cell-based, PC12, CRE-LacZ reporter, unstimulated (AID 1145). Particulars: no forskolin, luminescence, 4.5 h, higher = more signal, called active from +8 up or from −8 down.
Experiment [5] is described as follows: CREB reporter modulators under forskolin, primary screen, cell-based, PC12, CRE-LacZ reporter, forskolin-stimulated (AID 1146).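 Note: PC12 cells with 6xCRE LacZ reporter stimulated by forskolin 10 µM; beta-galactosidase reporter signal reflecting CREB driven transcription.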 Conditions: luminescence, 4.5 h, higher = more signal, called active from +8 up or from −8 down.
For experiment [6], the target named is Streptavidin (Streptomyces avidinii) (UniProt P22629). Kind of experiment: streptavidin binders on small-molecule microarray, primary screen, artefact control for SMM compound annotation, biophysical, 635/667 nm fluorescence (AID 1147).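 Note: signal reflects streptavidin binding to arrayed compounds as a control protein.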 Conditions: streptavidin binding, higher = more signal.
Sequence of Streptavidin (Streptomyces avidinii) (P22629 whole entry, looked up): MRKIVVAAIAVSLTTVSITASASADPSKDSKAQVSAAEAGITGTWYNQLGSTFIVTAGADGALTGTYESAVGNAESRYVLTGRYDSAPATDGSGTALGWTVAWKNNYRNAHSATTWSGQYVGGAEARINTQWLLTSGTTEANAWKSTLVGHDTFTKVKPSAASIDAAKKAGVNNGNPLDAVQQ
Experiment [7] in a line: small-molecule binders of probe aInhba, primary screen, biochemical, small-molecule microarray, 635/667 nm fluorescence (AID 1148).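 Note: score merges 667nm spot fluorescence with signal-to-noise for antibody binding to printed compounds.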 Particulars: higher = more signal.
For experiment [8], the target named is Torsin-1A (Homo sapiens) (UniProt O14656). Kind of experiment: torsin A binders from cell lysate, primary screen, small-molecule microarray, wild-type, 635/667 nm (AID 1149). Conditions: COS7 hTOR1A-WT lysate, 635 nm fluorescence, higher = more signal.
Sequence of Torsin-1A (Homo sapiens) (O14656 whole entry, looked up): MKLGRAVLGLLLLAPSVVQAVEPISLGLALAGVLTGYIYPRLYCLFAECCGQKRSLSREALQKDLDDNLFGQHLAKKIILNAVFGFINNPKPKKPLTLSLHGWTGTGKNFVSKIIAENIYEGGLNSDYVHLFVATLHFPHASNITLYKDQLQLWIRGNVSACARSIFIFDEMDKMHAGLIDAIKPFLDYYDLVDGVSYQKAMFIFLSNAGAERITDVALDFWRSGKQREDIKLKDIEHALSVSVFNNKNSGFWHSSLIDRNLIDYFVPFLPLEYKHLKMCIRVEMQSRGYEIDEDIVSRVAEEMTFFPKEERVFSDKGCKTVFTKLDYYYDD
For experiment [9] the target is unchanged. In words: small-molecule binders of mutant TOR1A in lysate, primary screen, cell lysate, small-molecule microarray, COS7 lysate, 635/667 nm fluorescence (AID 1150).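 Note: score pools 667 nm emission and signal to noise measuring lysate protein binding.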 Conditions: COS7 hTOR1A mutant lysate, 635 nm fluorescence, higher = more signal.
For experiment [10], the system named is Sonic hedgehog protein (Shh). Kind of experiment: small-molecule binders of Shh protein, primary screen, biochemical, small-molecule microarray, 635/667 nm fluorescence (AID 1151).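 Note: Shh protein binding to compounds spotted on small-molecule microarray slides; score combines spot fluorescence intensity with signal-to-noise across triplicate slides.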 Particulars: small-molecule microarray binding, 635 nm fluorescence; higher = more signal.
Experiment [11] is described as follows: E. coli DRC41 culture turbidity changes, primary screen, E. coli filamentation inducer project, strain DRC41, OD650, 48 h (AID 1152).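 Note: E. coli MC1000 strain DRC41 lacking acrAB efflux pump and sulA.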 Conditions: E. coli DRC41 (acrAB sulA), higher = more signal, called active from +8 up or from −8 down.
The nature of experiment [12]: small-molecule binders of probe aLefty1, primary screen, biochemical, small-molecule microarray, 635/667 nm fluorescence (AID 1153).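 Note: score merges spot fluorescence with signal-to-noise ratio from the scanned slide images.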 Conditions: higher = more signal.
Experiment [13] can be described thus: PSAC antagonists in infected red cells, primary screen, cell-based, P. falciparum Indochina, OD700, 1 h (AID 1154). Conditions: P. falciparum Indochina infected RBC osmotic lysis, higher = more signal, called active from +8 up or from −8 down.
Experiment [14] is described as follows: PSAC antagonists in infected red cells, primary screen, cell-based, P. falciparum Indochina, OD700, 2 h (AID 1155).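 Note: lysis reports solute entry through the parasite surface anion channel PSAC; channel blockers reduce lysis of infected cells.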 Particulars: P. falciparum Indochina infected erythrocytes, osmotic lysis OD700; higher = more signal, called active from +8 up or from −8 down.
The nature of experiment [15]: osmotic lysis modulators in infected erythrocytes, primary screen, PSAC antagonist project, cell-based, P. falciparum Indochina, OD700, 3 h (AID 1156). Particulars: higher = more signal, called active from +8 up or from −8 down.
Experiment [16] can be described thus: PSAC antagonists in infected red cells, primary screen, cell-based, P. falciparum Indochina, OD700, 18 h (AID 1157). Particulars: P. falciparum Indochina infected erythrocytes, osmotic lysis OD700, 18 h; higher = more signal, called active from +8 up or from −8 down.
The nature of experiment [17]: modulators of S6 phosphorylation in cells, primary screen, cell-based, A549, cytoblot, luminescence, serum-stimulated (AID 1158).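 Note: serum-stimulated A549 lung adenocarcinoma cells; signal is phosphorylated S6 detected by cytoblot immunostaining with HRP secondary.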 Conditions: A549 phospho-S6 cytoblot, 5 h, higher = more signal.
The target in experiment [18] is NADPH oxidase 2 (Homo sapiens) (UniProt P04839). In words: NOX2-dependent H2O2 signal modulators, primary screen, NOX inhibitor project, cell-based, HEK293-NOX2, PMA-stimulated, Amplex Red fluorescence (AID 1159). Note: test concentration not given here. Conditions: 45 min, higher = more signal, called active from +8 up or from −8 down.
Sequence of NADPH oxidase 2 (Homo sapiens) (P04839 whole entry, looked up): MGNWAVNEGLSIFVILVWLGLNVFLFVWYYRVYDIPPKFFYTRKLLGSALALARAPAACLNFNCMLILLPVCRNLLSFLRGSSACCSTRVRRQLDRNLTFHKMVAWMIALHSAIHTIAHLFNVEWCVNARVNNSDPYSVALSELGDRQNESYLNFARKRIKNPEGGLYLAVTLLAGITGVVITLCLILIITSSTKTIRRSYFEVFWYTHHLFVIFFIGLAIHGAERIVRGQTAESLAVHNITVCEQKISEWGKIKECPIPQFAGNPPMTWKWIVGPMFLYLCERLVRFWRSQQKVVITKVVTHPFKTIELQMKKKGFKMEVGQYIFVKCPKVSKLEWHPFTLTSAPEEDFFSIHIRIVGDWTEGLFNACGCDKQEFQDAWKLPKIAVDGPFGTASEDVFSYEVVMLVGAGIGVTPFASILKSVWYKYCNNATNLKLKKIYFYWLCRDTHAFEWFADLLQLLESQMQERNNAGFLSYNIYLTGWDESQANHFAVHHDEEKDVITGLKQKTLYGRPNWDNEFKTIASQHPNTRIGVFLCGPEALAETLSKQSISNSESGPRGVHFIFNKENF
For experiment [19], the target named is NADPH oxidase 4 (Homo sapiens) (UniProt Q9NPH5). In words: NOX4-dependent H2O2 signal modulators, primary screen, NOX inhibitor project, cell-based, HEK293-NOX4, tetracycline-induced, Amplex Red fluorescence (AID 1160). Particulars: 45 min, higher = more signal, called active from +8 up or from −8 down.
Sequence of NADPH oxidase 4 (Homo sapiens) (Q9NPH5 whole entry, looked up): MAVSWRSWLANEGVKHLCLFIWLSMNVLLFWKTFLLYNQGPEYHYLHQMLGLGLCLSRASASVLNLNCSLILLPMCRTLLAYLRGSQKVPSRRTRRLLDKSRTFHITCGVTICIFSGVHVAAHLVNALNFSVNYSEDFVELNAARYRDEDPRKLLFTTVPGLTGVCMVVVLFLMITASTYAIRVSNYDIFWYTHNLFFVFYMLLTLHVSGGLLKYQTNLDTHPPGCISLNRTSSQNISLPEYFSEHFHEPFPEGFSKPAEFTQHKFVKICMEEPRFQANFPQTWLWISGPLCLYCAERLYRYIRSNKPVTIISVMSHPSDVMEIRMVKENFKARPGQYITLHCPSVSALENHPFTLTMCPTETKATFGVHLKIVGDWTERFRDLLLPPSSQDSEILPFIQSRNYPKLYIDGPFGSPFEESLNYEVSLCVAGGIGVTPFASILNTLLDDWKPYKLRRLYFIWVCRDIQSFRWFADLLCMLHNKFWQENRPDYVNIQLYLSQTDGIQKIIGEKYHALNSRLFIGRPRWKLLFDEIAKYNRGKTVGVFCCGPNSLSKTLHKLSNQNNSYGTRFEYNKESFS
The target in experiment [20] is NADPH oxidase 5 (Homo sapiens) (UniProt Q96PH1). In words: NOX5-dependent H2O2 signal modulators, primary screen, NOX inhibitor project, cell-based, HEK293-NOX5, Amplex Red fluorescence (AID 1161). Particulars: HEK293-NOX5, ionomycin, 45 min, higher = more signal.
Sequence of NADPH oxidase 5 (Homo sapiens) (Q96PH1 whole entry, looked up): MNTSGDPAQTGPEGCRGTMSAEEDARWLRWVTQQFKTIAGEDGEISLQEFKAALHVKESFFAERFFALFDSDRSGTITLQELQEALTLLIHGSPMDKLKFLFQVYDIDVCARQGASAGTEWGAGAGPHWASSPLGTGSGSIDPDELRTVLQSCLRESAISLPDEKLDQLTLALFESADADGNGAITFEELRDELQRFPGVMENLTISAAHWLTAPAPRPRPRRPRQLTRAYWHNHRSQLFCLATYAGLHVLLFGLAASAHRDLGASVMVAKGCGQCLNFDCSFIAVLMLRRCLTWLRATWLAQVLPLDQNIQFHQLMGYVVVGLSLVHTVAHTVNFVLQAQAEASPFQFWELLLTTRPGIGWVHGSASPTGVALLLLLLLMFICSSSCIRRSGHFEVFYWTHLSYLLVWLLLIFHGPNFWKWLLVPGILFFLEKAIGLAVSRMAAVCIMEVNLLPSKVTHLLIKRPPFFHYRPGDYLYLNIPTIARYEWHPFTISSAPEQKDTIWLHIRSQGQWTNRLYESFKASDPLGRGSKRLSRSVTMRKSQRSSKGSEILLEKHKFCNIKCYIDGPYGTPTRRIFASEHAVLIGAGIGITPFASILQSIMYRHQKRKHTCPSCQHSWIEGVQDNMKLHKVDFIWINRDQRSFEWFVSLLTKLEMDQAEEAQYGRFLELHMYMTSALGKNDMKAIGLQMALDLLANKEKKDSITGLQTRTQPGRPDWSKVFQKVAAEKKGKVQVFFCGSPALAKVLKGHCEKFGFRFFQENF

Activity calls are given as the source filed them. Unless noted, the rule behind the calls is not given here.

As to `COC(=O)c1c(CC[C@@H](CO)NC(=O)N2CCC[C@H]2Cn2cc(C3(O)CCCCC3)nn2)oc(C(C)=O)c1C(=O)OC`, the composite z-score in experiment [1] is -0.0505; in [6], 0.429; in experiment [7] it was -0.0448; in experiment [8] it was 0.666; in experiment [9], 0.895; in experiment [10], 1.44. In addition, the composite z-score in [12] was -0.101. Moreover, the z-score in [2] is -0.257 (inactive); in experiment [3], -0.156 (inactive); in experiment [4] it was 0.498 (inactive); in experiment [5] it was 0.306 (inactive); in [11] it was -0.955 (inactive); in [13], 1.35 (inactive). Further, the z-score in experiment [14] is 0.092 (inactive); in experiment [15] it was 1.14 (inactive); in experiment [16] it was 0.163 (inactive); in [17] it was -0.0302; in experiment [18], -0.645 (inactive); in experiment [19] it was -0.981 (inactive). Besides, the z-score in [20] is -1.37.

Consider `N#Cc1ccc(NN2C(C(O)c3ccc(Br)cc3)C=CC3C(=O)N(c4ccccc4)C(=O)C32)cc1` (stereo not given), for which the composite z-score in experiment [1] was 0.395; in experiment [6] it was 0.843; in [7], 0.222; in experiment [8], 0.441; in experiment [9], 0.604; in experiment [10], 0.834. The same compound showed a composite z-score in [12] of 0.57. The z-score in experiment [2] is -0.35 (inactive); in experiment [3], -1.3 (inactive); in experiment [4], 0.0535 (inactive); in experiment [5] it was -0.36 (inactive); in experiment [11], -0.922 (inactive); in [13] it was 14.8 (active). Besides, the z-score was 2.9 (inactive) in experiment [14]; 0.419 (inactive) in [15]; -0.348 (inactive) in experiment [16]; 0.717 in [17]; -2.6 (inactive) in experiment [18]; -4.29 (inactive) in [19]. This compound also displayed a z-score in experiment [20] of -3.45.

As to `Cc1ccc(NN2C(C(O)c3c(F)cccc3Cl)C=CC3C(=O)N(C4CCCCC4)C(=O)C32)cc1` (stereo not given), the composite z-score in [1] is 0.361; in experiment [6], 1.75; in [7] it was -0.0675; in experiment [8], 0.0334; in experiment [9], 0.448; in experiment [10] it was -0.216. The same compound displayed a composite z-score in [12] of 0.23. Also, the z-score in experiment [2] was -3.26 (inactive); in [3], -0.933 (inactive); in experiment [4], -0.0787 (inactive); in experiment [5], 0.355 (inactive); in experiment [11], 0.0905 (inactive); in experiment [13], 12.9 (active). In addition, the z-score in [14] was 1.86 (inactive); in experiment [15], 2.45 (inactive); in [16] it was 0.902 (inactive); in experiment [17], -0.319; in experiment [18], -1.41 (inactive); in experiment [19], -0.336 (inactive). The z-score in experiment [20] was -1.67.

Turning to `C=C[C@H](C)[C@H](OC(=O)Nc1ccc(SC)cc1)c1ccc(OCCO)cc1`, the composite z-score in [1] was 0.448; in [6], 0.374; in experiment [7] it was -0.0221; in experiment [8] it was 0.766; in [9], 0.937; in [10], 1.33. In addition, the composite z-score in experiment [12] was 0.329. The z-score in experiment [2] is -3.53 (inactive); in experiment [3] it was 0.0722 (inactive); in experiment [4], 7.78 (inactive); in [5], 1.58 (inactive); in [11], -1.79 (inactive); in experiment [13] it was 27.6 (active). Also, the z-score in [14] is 15.6 (active); in experiment [15], 1.91 (inactive); in experiment [16], 0.184 (inactive); in experiment [17], 1.58; in experiment [18], -0.831 (inactive); in experiment [19] it was -0.356 (inactive). Besides, the z-score in experiment [20] was -0.756.

For the compound `COC(=O)[C@@]1(Cc2ccccc2)[C@H]2c3cc(C(=O)N4CCCC4)n(CCc4ccccn4)c3C[C@H]2CN1C(=O)c1ccccc1`, the composite z-score in experiment [1] was 0.372; in experiment [6] it was 1.94; in [7], 0.605; in experiment [8], 1.11; in experiment [9] it was 1.4; in experiment [10] it was 0.311. Moreover, the composite z-score in experiment [12] was 0.928. Moreover, the z-score is -0.917 (inactive) in experiment [2]; 1.09 (inactive) in experiment [3]; 0.201 (inactive) in [4]; 0.755 (inactive) in experiment [5]; -1.5 (inactive) in experiment [11]; 1.93 (inactive) in experiment [13]. Besides, the z-score is 0.0978 (inactive) in experiment [14]; 1.54 (inactive) in experiment [15]; 0.569 (inactive) in experiment [16]; -0.266 in experiment [17]; 0.267 (inactive) in experiment [18]; 0.311 (inactive) in experiment [19]. This compound also displayed a z-score in [20] of -3.01.

For the origin of these results see PubChem BioAssay.
